# Source: PubChem
# HPGD inh: qHTS Assay for Inhibitors of HPGD (15-Hydroxyprostaglandin Dehydrogenase); purified HPGD, NADH fluorescence kinetic, PGE2 substrate; Potency, µM, inactives show at the highest dose activity change, negative = inhibition, usual class: inhibitors; actives 4.3% (n = 150,000); note: potency is the fitted concentration of half-maximal effect; % is set by controls: 0 for no effect and ±100 for the full control effect
#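 20 nM HPGD preincubated 15 min at room temperature with compound in 50 mM Tris-HCl pH 8, 0.01% Tween 20. Started with 1 mM NAD+ and 30 uM prostaglandin E2; NADH fluorescence (360/450 nm) read 5 times over 30-s intervals, last minus first.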
# KDM4E inh: qHTS Assay for Inhibitors of Human Jumonji Domain Containing 2E (JMJD2E). Lysine-specific demethylase 4E (Homo sapiens), B2RXH2. JMJD2E catalytic domain, FDH-coupled NADH fluorescence (FDH is formaldehyde dehydrogenase). Potency, µM (titrated, usually from 57.1 µM), for inactives: at the top dose activity change, negative = inhibition, actives largely listed as inhibitors. actives 1.6% (n = 230,000). AID 2147, 2009;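 note: potency is the fitted concentration of half-maximal effect; 0% = wells with enzyme and -100% = buffer wells without enzyme; nearly all actives have a fitted effect of over 50% in size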
# HTT ATP protect: qHTS Multiplex Assay to Identify Dual Action Probes in a Cell Model of Huntington: Cytoprotection (ATP) | PC12 HTT-Q103 induced, cytoprotection, ATP luminescence, 40 h | Potency, µM (highest dose often 56.4 µM), for inactives: cytoprotection (ATP increase), usual class: activators | actives 0.14% (n = 230,000); active = well fitted curve in the direction sought with a large enough effect; inconclusive = small, poorly fitted or top-dose-only effect, or another doubt; inactive = no such curve, though single readings can be large; an effect the other way counts as inactive or inconclusive; note: potency is the fitted concentration of half-maximal effect; % of control where 0% means no effect; nearly all actives have a fitted effect of over 45% in size
#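 Compounds added alongside 100 nM tebufenozide, which induces toxic Q103 huntingtin exon 1-GFP in stable PC12 cells; surviving cells quantified by luminescent ATP measurement. Medium: phenol red-free DMEM, 5% equine and 5% calf serum.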
# CBFb-RUNX1 inh: qHTS Assay for Compounds Blocking the Interaction Between CBF-beta and RUNX1 for the Treatment of Acute Myeloid Leukemia | Runt-related transcription factor 1 (Homo sapiens) + Core-binding factor subunit beta … | AlphaScreen CBFb-His/RUNX1-biotin binding, biochemical | Potency, µM (series often up to 59.8 µM), for the others: at the top dose activity, negative = inhibition, hits mostly inhibitors | 230,000 tested, under 10 active; active = well fitted curve in the direction sought with a large enough effect; inconclusive = small, poorly fitted or top-dose-only effect, or another doubt; inactive = no such curve, though single readings can be large; an effect the other way counts as inactive or inconclusive; note: % of control where 0% means no effect
# Target sequence (Q01196 whole entry, looked up): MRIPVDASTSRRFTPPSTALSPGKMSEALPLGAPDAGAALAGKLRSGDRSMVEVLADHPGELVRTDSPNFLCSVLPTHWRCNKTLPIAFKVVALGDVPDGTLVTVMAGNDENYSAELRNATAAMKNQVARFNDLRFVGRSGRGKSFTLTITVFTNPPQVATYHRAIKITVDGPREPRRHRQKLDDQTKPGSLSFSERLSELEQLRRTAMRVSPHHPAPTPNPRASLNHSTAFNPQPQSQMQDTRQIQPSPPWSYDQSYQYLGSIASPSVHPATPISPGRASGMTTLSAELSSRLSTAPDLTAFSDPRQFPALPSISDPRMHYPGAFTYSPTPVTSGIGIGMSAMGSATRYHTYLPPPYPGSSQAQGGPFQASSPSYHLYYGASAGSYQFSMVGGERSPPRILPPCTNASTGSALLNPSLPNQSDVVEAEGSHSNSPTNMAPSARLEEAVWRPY
# Target sequence (Q13951 whole entry, looked up): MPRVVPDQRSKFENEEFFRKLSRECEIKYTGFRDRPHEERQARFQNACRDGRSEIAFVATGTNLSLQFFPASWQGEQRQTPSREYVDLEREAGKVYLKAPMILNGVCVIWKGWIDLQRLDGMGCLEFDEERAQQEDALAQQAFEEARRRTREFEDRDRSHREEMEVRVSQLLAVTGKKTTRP
#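 Read-out: AlphaScreen. Format: His-CBF-beta with biotinylated RUNX1 (30 nM each) preincubated 20 min, compound 15 min, Ni-chelate plus streptavidin beads 90 min; room temperature throughout.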
# ALDH1A1 block: qHTS Assay for Inhibitors of Aldehyde Dehydrogenase 1 (ALDH1A1); Purified ALDH1A1, NADH fluorescence, propionaldehyde substrate; actives 7.3% (n = 220,000); AID 1030, 2008; Potency, µM (doses to about 75.3 µM), inactives show at the highest dose activity, negative = inhibition, actives largely listed as inhibitors; Aldehyde dehydrogenase 1A1 (Homo sapiens), P00352;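 note: potency is the fitted concentration of half-maximal effect; plate controls were no enzyme wells and a reference inhibitor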
# HttQ103 aggreg: qHTS Multiplex Assay to Identify Dual Action Probes in a Cell Model of Huntington: Aggregate Formation (GFP) | actives 1.1% (n = 220,000) | PC12 HttQ103-GFP aggregates, Acumen cytometry, 40 h | Potency, µM (highest dose often 46.1 µM), without a hit: top-dose activity change, negative = inhibition, most hits filed as inhibitors; active = well fitted curve in the direction sought with a large enough effect; inconclusive = small, poorly fitted or top-dose-only effect, or another doubt; inactive = no such curve, though single readings can be large; an effect the other way counts as inactive or inconclusive; note: potency is the fitted concentration of half-maximal effect; % is set by controls: 0 for no effect and ±100 for the full control effect; nearly all actives have a fitted effect of over 60% in size
#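 Read-out: GFP aggregate count by laser scanning cytometer (488 nm excitation, 500-530 nm emission, 1–25 µm objects >6 SD above background). Cells: PC12, inducible HTTex1-Q103-GFP, 100 nM tebufenozide; compounds titrated.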
# * marks the source's active call; other numbers are inactive results; ? = inconclusive; nt = no result given; [ ] = another dose, or the depositor's remark. Sampled rows, rich in hits. Any-hit rate of the full collection: about 9.8%. Unless noted, calls come from the whole dose curve; as a rule, active = well fitted inhibition curve with a large enough effect (not every such curve was filed as active); inconclusive = small, poorly fitted or top-dose-only effect, or another doubt; inactive = no such curve, though single readings can be large or run the other way.
SMILES,HPGD inh,KDM4E inh,HTT ATP protect,CBFb-RUNX1 inh,ALDH1A1 block,HttQ103 aggreg
O=C(O)c1cnc2ccccc2n1,?,-5.1%,0.4%,-1.2%,25.1µM*,-6.2%
C[C@]1(C(=O)NCC2CC2)C=C[C@@H](Cc2ccccc2)N1C(=O)c1ccccc1,-12.3%,-22.2%,?,-5.1%,-1.6%,nt
Cn1c(-c2cccc([N+](=O)[O-])c2)cnc1NCc1cccc([N+](=O)[O-])c1,nt,-8.0%,9.6%[10 µM],1.8%,4.74µM*,-3.8%[9.22 µM]
COc1ccc(S(=O)(=O)Nc2cc3c4c(oc3c3ccccc23)CC(C)(C)CC4=O)cc1,-18.8%,-5.8%,-32.6%,-7.1%,3.16µM*,-7.9%
COc1ccc(C(CC(=O)NCc2ccco2)c2ccc(F)cc2)cc1 (stereo not drawn),15.8µM*,-3.0%,-23.0%,-3.4%,1.2%,-13.1%
CCN(CC)S(=O)(=O)c1cccc(-c2nnc(SCC#N)n2Cc2ccccc2)c1,-5.8%,-4.1%,-4.5%[10 µM],14.4%,10µM*,-6.6%
O=C1Nc2ccccc2/C1=N\N=C\c1ccc(O)c(O)c1,nt,7.94µM*,-42.0%[10 µM],-3.9%,?,-2.2%[9.22 µM]
Cc1ccccc1NC(=O)c1cc([N+](=O)[O-])ccc1NCCN1C(=O)CCC1=O,nt,0.9%,-26.1%,4.9%,?,11.0%
CCCCCCn1c(CN2CCN(Cc3ccccc3)CC2)nc2c1c(=O)n(C)c(=O)n2C,-8.9%,-26.8%,-23.7%[0.074 µM],9.2%,?,-2.0%
Nc1nnc(CCOc2ccccc2Cl)s1,-11.2%,-0.4%,-92.5%[10 µM],0.7%,3.6%,?
OCC1OC(n2cnc3c(Cl)ncnc32)C(O)C1O (stereo not drawn),-2.9%,2.8%,nt,nt,3.3%,nt
NCCO,-7.1%,nt,-14.8%,9.6%[21.7 µM],?,nt
CCCC(=O)NC(=S)Nc1cccc(C(C)=O)c1,15.8µM*,1.2%,2.4%,-0.6%,-11.2%,9.9%
O=[N+]([O-])c1cc([N+](=O)[O-])c2c(=Nc3ccccc3)n(-c3ccccc3)n(O)c2c1,nt,?,-101.5%,?,0.355µM*,-26.9%
O=C(O)Cc1ccc(C(=O)c2ccccc2)s1,?,-9.7%,-6.0%,3.2%,-12.4%,-10.4%
O=C(Nc1ccccc1Cl)c1cc(S(=O)(=O)N2CCCCC2)ccc1N1CCOCC1,-21.4%,?,-6.9%,-0.1%,-4.3%,2.0%
COc1ccc(NC(=S)NNS(=O)(=O)c2ccc3ccccc3c2)c(OC)c1,nt,-9.3%,23.6%[10 µM],-6.6%,22.4µM*,0.6%[9.22 µM]
Cc1ccccc1Cc1ccc(Cl)nn1,nt,1.2%,23.5%[10 µM],?,0.5%,-6.5%
Cc1cc(C)cc(NC(=O)CN2CCc3ccccc3C2)c1,3.2%,-10.7%,-1.5%,-1.2%,-2.8%,1.8%
CC1(C)C(=O)Nc2ccccc2N1C(=O)COc1ncnc2c(Cl)cc(Cl)cc12,nt,?,-11.2%,1.4%,28.2µM*,-22.1%
COc1ccc(NC(=S)NC(=O)c2ccc(Br)o2)cc1,nt,-4.8%,-40.8%,4.2%,11.2µM*,8.9%
CCCC[C@H]1CCCO[C@@](C(=O)NCc2ccccc2)(C(F)(F)F)C1,nt,nt,nt,29.5%,nt,nt
O=[n+]1c2c(n([O-])c3cc(F)c(F)cc31)CCCC2,17.8µM*,?,-18.1%,0.3%,?,8.5%
Cc1coc(C)c1C(=O)CC1(O)C(=O)N(CCc2ccccc2)c2ccccc21 (stereo not drawn),?,-7.7%,-4.1%,-2.9%,4.47µM*,?
O=C(N1CCCCC1)N1CCN(c2ccc(Cl)cc2)CC1,?,5.4%,-4.1%[10 µM],5.4%,7.94µM*,?
SMILES,HPGD inh,KDM4E inh,HTT ATP protect,CBFb-RUNX1 inh,ALDH1A1 block,HttQ103 aggreg
NC(N)=NN=C1CCCCCCCCCCC1,nt,-1.5%,-8.2%[10 µM],0.7%,4.4%,-13.2%[9.22 µM]
CCN(CC)CCCNC(=S)N(Cc1cccnc1)Cc1cc2cc(C)ccc2[nH]c1=O,nt,?,5.0%[10 µM],12.6%,nt,-4.0%[9.22 µM]
COc1ccc(CC(NC(C)=O)C(=O)N2CCN(C(=O)Nc3cccc(F)c3)CC2)cc1OC (stereo not drawn),nt,12.6%,-4.4%[10 µM],8.0%,0.7%,-6.9%[9.22 µM]
O=C(NC1CCCC1)c1nc2c(nnn2Cc2ccccc2Cl)c(=O)[nH]1,?,0.6%,-6.5%[10 µM],0.7%,-2.1%,-15.8%
CC(C(=O)Nc1ccc(OCc2ccccc2)cc1)N1CCCC1 (stereo not drawn),nt,-4.3%,-30.0%,5.0%,1.9%,3.4%
Cc1noc(NS(=O)(=O)c2ccc(NC(=O)CS(=O)(=O)c3ccccc3)cc2)c1C,-5.3%,-0.1%,-0.2%[0.074 µM],6.3%,-1.5%,-12.0%
CCCCN(Cc1ccccc1)S(=O)(=O)c1ccc2[nH]c(=O)oc2c1,-9.7%,6.0%,3.6%,-1.4%,5.01µM*,-10.0%
O=C(O)C1CSC(CCc2ccccc2)N1 (stereo not drawn),4.4%,?,19.7%,1.7%,-14.6%,2.7%
O=C(COC(=O)CCN1C(=O)c2ccccc2C1=O)Nc1ccc(S(=O)(=O)N2CCCC2)cc1,-13.8%,1.0%,5.8%[4.97 µM],0.2%,5.01µM*,1.2%
Cc1cc(N(CCO)CCO)nc(-n2nc(C)cc2C)n1,-11.2%,5.0%,-14.5%,8.3%,11.2µM*,-1.4%
COC1/C=C/OC2(C)Oc3c(C)c(O)c4c(O)c(c(/C=N/N5CCN(C)CC5)c(O)c4c3C2=O)NC(=O)/C(C)=C/C=C/C(C)C(O)C(C)C(O)C(C)C(OC(C)=O)C1C (stereo not drawn),-16.4%,8.91µM*,24.9%[1.9 µM],-20.9%[21.7 µM],-2.0%,nt
COc1cccc(/C=C/C(=O)OCC(=O)Nc2cc(S(=O)(=O)N3CCOCC3)ccc2C)c1,nt,5.3%,-38.4%,-2.9%,?,-8.3%
O=[N+]([O-])c1ccc(N2N=C(c3ccco3)CC2c2ccccc2)cc1 (stereo not drawn),-18.6%,-4.4%,-51.6%,-6.5%,10µM*,-6.4%
COc1ccc(N=C2SC(CC(=O)Nc3ccc(F)cc3)C(=O)N2Cc2ccco2)cc1 (stereo not drawn),-13.2%,-5.8%,21.3%[10 µM],-1.5%,3.55µM*,-4.5%
COc1ccc(-c2noc(-c3ccccc3-c3ccccc3)n2)cc1,-4.5%,-21.4%,-20.7%,?,-3.6%,2.2%
Cc1csc(NC(=O)CSc2nc3sc(C)c(C)c3c(=O)[nH]2)n1,12.6µM*,-7.0%,-13.0%[10 µM],-1.6%,17.8µM*,-4.0%
